Pf apPOL inh: Pf-apPOL DNA polymerase inhibition | Recombinant Pf-apPOL, molecular beacon fluorescence, 1.5 h | inhibition, % at 10 µM | 0.25% of 210,000 active | AID 1794808
mHTT-CaM PPI inh: inhibitors of human mutant huntingtin-calmodulin interaction; P42858; AlphaScreen His-mHTT/GST-CaM binding, luminescence; inhibition, % at 15 µM; 3.6% of 190,000 active; AID 1671202;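 further: 0% = both proteins with DMSO and 100% = one protein alone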
Numbers without * were called inactive. Only some compounds are listed: those with a hit (about 3.5% of all), similar ones and a draw of the others. No stated cut-off is given here; in the data, active means inhibition above about 50%; inactive means the rest.

CCCNc1ncnc2c1c(-c1ccccc1)cn2-c1ccc(Br)cc1 was read as Pf apPOL inh 0 and mHTT-CaM PPI inh 2.
`Cc1cc2nc(CN3CCN(c4cccc(Cl)c4)CC3)c(=O)[nH]c2cc1C` gave Pf apPOL inh 0 and mHTT-CaM PPI inh -7.
`Cc1ccc2nc(NC(=O)CSc3ccc(-n4cccn4)nn3)sc2c1` gave Pf apPOL inh -3 and mHTT-CaM PPI inh -13.
Screening CCOc1ccc(NC2=CC(=NS(=O)(=O)c3ccc(OCC)cc3)c3ccccc3C2=O)cc1 returned Pf apPOL inh -2 and mHTT-CaM PPI inh 75*.
`Cc1cc(OCC(O)CN2CCN(Cc3ccc4c(c3)OCO4)CC2)ccc1Cl` (centres undefined) gave Pf apPOL inh -8 and mHTT-CaM PPI inh 90*.
For Cc1ccc(C(N)=NC(=NS(=O)(=O)c2ccccc2)c2ccccc2)cc1 the results were Pf apPOL inh 2 and mHTT-CaM PPI inh 5.
N#Cc1nc(COc2ccccc2Cl)oc1NCc1cccnc1 was read as Pf apPOL inh -1 and mHTT-CaM PPI inh 23.
`Cc1noc(C)c1C1CCCN1C(=O)c1c(-c2ccccc2Cl)noc1C` (centres undefined) gave Pf apPOL inh 3 and mHTT-CaM PPI inh -3.
For CNC(=O)N1CCc2[nH]cnc2C1c1ccccn1 (centres undefined) the results were Pf apPOL inh -8 and mHTT-CaM PPI inh 94*.
For O=C(Nc1cccn2c(C3CCC3)nnc12)C1CCCO1 (centres undefined) the results were Pf apPOL inh -2 and mHTT-CaM PPI inh -1.
For COc1ccc(Cl)cc1NC(=O)N1CC2CCCN2c2ccccc21 (centres undefined) the results were Pf apPOL inh -3 and mHTT-CaM PPI inh 74*.
`O=C(c1ccc(Cl)cc1)N1N=C(c2ccccc2)CC1(O)C(F)(F)F` (centres undefined) gave Pf apPOL inh -10 and mHTT-CaM PPI inh 54*.
`Cc1ccnc(NC(=O)Cc2cn(C)c3ccccc23)c1` gave Pf apPOL inh -9 and mHTT-CaM PPI inh 17.
For Cc1cc(C)c(CNC(=O)C2CCN(c3cncnc3N3CCOCC3)CC2)c(C)c1 the results were Pf apPOL inh -9 and mHTT-CaM PPI inh 6.
For CCOc1ccc(-n2cc(-c3ccc(OCC)c(Cl)c3)[nH]c2=O)cc1 the results were Pf apPOL inh 6 and mHTT-CaM PPI inh 19.
`Cc1cc(C)cc(-n2cc3c(c2-c2ccccc2)c(=O)n(C)c(=O)n3C)c1` gave Pf apPOL inh 83* and mHTT-CaM PPI inh 36.
Screening O=C(c1ccccc1)N1CCc2nc3cc(-c4ccccc4Cl)[nH]n3c(=O)c2C1 returned Pf apPOL inh 6 and mHTT-CaM PPI inh 13.
For O=C(Cc1ccc(F)cc1)N1CCC(COc2ccccc2C(=O)N2CCCCC2)CC1 the results were Pf apPOL inh 1 and mHTT-CaM PPI inh 5.
Screening O=C1CSC(c2ccc(F)cc2)N1Cc1ccccc1 (centres undefined) returned Pf apPOL inh 0 and mHTT-CaM PPI inh -5.
Screening Cc1cccc(Nc2nccc(C3CCCN(C(=O)Cc4cccs4)C3)n2)c1 (centres undefined) returned Pf apPOL inh -5 and mHTT-CaM PPI inh 63*.
For CC(NNc1ccc([N+](=O)[O-])cc1)=C(C#N)C(N)=S the results were Pf apPOL inh 0.
Screening O=C(/C=C/c1ccccc1)Nc1c2c(nn1-c1ccc([N+](=O)[O-])cc1)CSC2 returned Pf apPOL inh -10 and mHTT-CaM PPI inh 56*.
COc1cccc(C2C3=C(Nc4ncnn42)c2ccccc2OC3c2ccccc2Cl)c1 (centres undefined) was read as Pf apPOL inh -8 and mHTT-CaM PPI inh 58*.
For CC(C)N1CCC2(CC1)N=C(c1cc(Cl)ccc1O)CC(c1ccccc1O)N2 (centres undefined) the results were Pf apPOL inh 5 and mHTT-CaM PPI inh 32.
COCCNC(=O)C1Cc2ccccc2N2CCN(c3ccc(F)cc3)CC12 (centres undefined) was read as Pf apPOL inh 1 and mHTT-CaM PPI inh 11.
Screening COc1ccc(N2CCN(CC(O)c3ccc4c(c3)CCN4)CC2)cc1 (centres undefined) returned Pf apPOL inh -1 and mHTT-CaM PPI inh 8.
For Cn1nc2c(c1NC(=O)c1cc3ccccc3o1)CCC2 the results were Pf apPOL inh 2 and mHTT-CaM PPI inh -7.
`Cn1nc(C(=O)O)cc1C(F)(F)F` gave mHTT-CaM PPI inh -2.
COc1cccc(CNC(=O)c2cnn3c(-c4ccc(C)c(C)c4)ccnc23)c1 was read as Pf apPOL inh -1 and mHTT-CaM PPI inh -17.
For O=C(CN1CCC2(CC1)N=C(c1cccc(Cl)c1)C(=O)N2)Nc1cccc(Cl)c1 the results were Pf apPOL inh -2 and mHTT-CaM PPI inh 46.
For O=C(Nc1ccc(Br)cc1)c1ccc(F)c(S(=O)(=O)NC2CCCC2)c1 the results were Pf apPOL inh -4 and mHTT-CaM PPI inh 35.
Screening COC(=O)[C@H](CC(C)C)N(CCc1cn(Cc2ccccc2)nn1)S(=O)(=O)c1ccc(F)cc1Br returned Pf apPOL inh -4 and mHTT-CaM PPI inh 16.
Cc1ccc2nc(-c3cc(N=Cc4cccc([N+](=O)[O-])c4)ccc3O)[nH]c2c1 was read as Pf apPOL inh 4 and mHTT-CaM PPI inh 55*.
For O=[N+]([O-])c1ccc(-c2ccc(N=Cc3ccccc3)cc2)cc1 the results were Pf apPOL inh 19 and mHTT-CaM PPI inh -4.
`O=C(Nc1cc(-c2ccccn2)no1)c1ccccn1` gave Pf apPOL inh -10 and mHTT-CaM PPI inh 100*.
Screening CCOCCCNC(=O)CCC(=O)N1CC2CCCN2c2ccccc21 (centres undefined) returned Pf apPOL inh -4 and mHTT-CaM PPI inh 15.
Screening O=C(O)Cc1ccc(NC(=O)Cc2ccc(Cl)cc2)cc1 returned Pf apPOL inh -2 and mHTT-CaM PPI inh 1.
Cc1c(Cl)cccc1NC(=O)N1CC2CCCN2c2ccccc21 (centres undefined) was read as Pf apPOL inh -3 and mHTT-CaM PPI inh 77*.
COc1cccc(C(=O)CC2c3c(cc4c(c3OC)OCO4)CCN2C)c1 (centres undefined) was read as Pf apPOL inh -8 and mHTT-CaM PPI inh -4.
`COc1cc(N=c2oc3c(C)ncc(CO)c3cc2C(=O)Nc2cccc(C)c2)cc(OC)c1` gave Pf apPOL inh 1 and mHTT-CaM PPI inh -1.
`CCC1Oc2ccc(Cl)cc2N(CC(=O)NCc2ccc(C)cc2)C1=O` (centres undefined) gave Pf apPOL inh -15 and mHTT-CaM PPI inh -16.
Screening COc1ccc(NC(=O)C2=C(C)C(=O)OC23CCC(C)CC3)cc1 (centres undefined) returned Pf apPOL inh -2 and mHTT-CaM PPI inh 6.
Screening COc1cc(C=Nc2ccc(C)cc2O)ccc1O returned Pf apPOL inh -4 and mHTT-CaM PPI inh 77*.
For Cc1nn(Cc2ccccc2Cl)c(C)c1NC(=O)c1noc2c1CCCCC2 the results were Pf apPOL inh -6 and mHTT-CaM PPI inh 15.
For O=C(CCN1CCN(C2c3ccccc3-c3ccccc32)CC1)Nc1ccccc1F the results were Pf apPOL inh -2 and mHTT-CaM PPI inh 15.
Screening Cc1ccc(NC(=O)C2CCN(c3cn[nH]c(=O)c3)CC2)c(C)c1 returned Pf apPOL inh -3 and mHTT-CaM PPI inh 0.
`CC(C)(C)NC(=O)N1CCC(n2c(-c3ccco3)nc3cccnc32)C1` (centres undefined) gave Pf apPOL inh -3 and mHTT-CaM PPI inh 5.
`O=S(=O)(c1ccccc1C(F)(F)F)N1CCCCCC1` gave Pf apPOL inh 0 and mHTT-CaM PPI inh -19.
`CN1C(=O)C2CCC(=O)N2c2ccc(C(=O)NCc3cccc(F)c3)cc21` (centres undefined) gave Pf apPOL inh -4 and mHTT-CaM PPI inh -3.

Screens deposited in PubChem BioAssay by University of Kansas High Throughput Screening Laboratory.
